{"source": "PubChem BioAssay AID2012", "about": "(Sanford-Burnham Center for Chemical Genomics, 2009)", "target": "Eukaryotic translation initiation factor 4H (Homo sapiens) (UniProt Q15056)", "experiment": "human eIF4H binding inhibitors, primary screen, translation initiation inhibitor project, biochemical, uHTS, fluorescence polarization (AID 2012);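 also: calls also rest on retests at 20 µM and on dose response follow-up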", "details": "eIF4H fluorescence polarization binding assay, stronger effect = higher value", "note": "Out of some 290,000 compounds screened, about 2,700 (0.93%) were called active. No rule for the calls is given here. The entries come from a sample that favours actives as a whole."}
{"smiles": "CNC(=O)c1sc(Nc2ccc(OCc3ccccc3)cc2)nc1C", "values": [{"measurement": "inhibition", "setting": "at 35 µM", "result": "8% (inactive)"}]}
{"smiles": "CCc1ccc(Nc2ncc3c(n2)CC(c2ccco2)CC3=O)cc1", "note": "(stereo unspecified)", "values": [{"measurement": "inhibition", "setting": "at 35 µM", "result": "-4% (inactive)"}]}
{"smiles": "O=C1CCCC(O)=C1N=Nc1ccc2ncsc2c1", "values": [{"measurement": "inhibition", "setting": "at 35 µM", "result": "69.2% (active)"}, {"measurement": "inhibition", "setting": "confirmation average, at 20 µM", "result": 94.3, "unit": "%"}]}
{"smiles": "Cc1cccn2c(=O)c3cc(C(=O)NCC4CCCO4)c(=N)n(Cc4ccc(F)cc4)c3nc12", "note": "(stereo unspecified)", "values": [{"measurement": "inhibition", "setting": "at 35 µM", "result": "-14.9% (inactive)"}]}
{"smiles": "O=C(CN1CCCC1)N1CCN(c2ccccc2)CC1", "values": [{"measurement": "inhibition", "setting": "at 35 µM", "result": "-11.2% (inactive)"}]}
{"smiles": "CCOc1ccc(NC(=O)CC(Cc2ccc(Cl)cc2)C(=O)O)cc1", "note": "(stereo unspecified)", "values": [{"measurement": "inhibition", "setting": "at 35 µM", "result": "-6.5% (inactive)"}]}
{"smiles": "CCOc1ccc(NC(=O)c2ccc(NC(=O)C3CCCO3)cc2)cc1", "note": "(stereo unspecified)", "values": [{"measurement": "inhibition", "setting": "at 35 µM", "result": "-9.4% (inactive)"}]}
{"smiles": "CS(=O)(=O)N1CCc2cc(C(=O)Nc3ccccc3Br)ccc21", "values": [{"measurement": "inhibition", "setting": "at 35 µM", "result": "-0.6% (inactive)"}]}
{"smiles": "Cn1cccc1/C=N/NC(=O)c1ccc(OC(F)(F)C(F)F)cc1", "values": [{"measurement": "inhibition", "setting": "at 35 µM", "result": "9.7% (active)"}, {"measurement": "inhibition", "setting": "confirmation average, at 20 µM", "result": 56.1, "unit": "%"}]}
{"smiles": "COc1ccc(NC(=O)CCN2C(=O)/C(=C/c3ccc4c(c3)OCO4)SC2=S)cc1", "values": [{"measurement": "inhibition", "setting": "at 35 µM", "result": "5.7% (inactive)"}]}
{"smiles": "CCSCc1nc(N)nc(NCCc2ccccc2)n1", "values": [{"measurement": "inhibition", "setting": "at 35 µM", "result": "-0.9% (inactive)"}]}
{"smiles": "O=C(NCCCn1ccnc1)C(=O)NCC1OCCN1S(=O)(=O)c1cc(F)ccc1F", "note": "(stereo unspecified)", "values": [{"measurement": "inhibition", "setting": "at 35 µM", "result": "86.5% (active)"}]}
{"smiles": "Cc1ccc(OCC(=O)c2cc(C)n(Cc3ccco3)c2C)c([N+](=O)[O-])n1", "values": [{"measurement": "inhibition", "setting": "at 35 µM", "result": "101% (active)"}, {"measurement": "inhibition", "setting": "confirmation average, at 20 µM", "result": 86.9, "unit": "%"}]}
{"smiles": "O=C(CCCN1C(=O)/C(=C/c2ccco2)SC1=S)Nc1ccccc1", "values": [{"measurement": "inhibition", "setting": "at 35 µM", "result": "77.4% (inactive)"}, {"measurement": "inhibition", "setting": "confirmation average, at 20 µM", "result": 3.8, "unit": "%"}]}
{"smiles": "CC(C)CC(O)C1CCN(C(=O)CCc2nnc(-c3ccc4c(c3)OCO4)o2)CC1", "note": "(stereo unspecified)", "values": [{"measurement": "inhibition", "setting": "at 35 µM", "result": "11.1% (inactive)"}]}
{"smiles": "Cc1cc(=O)[nH]c(=S)[nH]1", "values": [{"measurement": "inhibition", "setting": "at 35 µM", "result": "2.4% (inactive)"}]}
{"smiles": "C=CCn1c(=O)c(C(=O)Nc2ncccc2O)c(O)c2ccccc21", "values": [{"measurement": "inhibition", "setting": "at 35 µM", "result": "22% (inactive)"}]}
{"smiles": "Oc1ccc(N=Cc2sc3ccccc3c2Cl)cc1", "values": [{"measurement": "inhibition", "setting": "at 35 µM", "result": "105% (active)"}, {"measurement": "inhibition", "setting": "confirmation average, at 20 µM", "result": 73.8, "unit": "%"}]}
{"smiles": "CC(=O)Nc1ccc(NC(=O)c2sc3nc4c(c(-c5ccc(C)cc5)c3c2N)CCC4)cc1", "values": [{"measurement": "inhibition", "setting": "at 35 µM", "result": "-0.5% (inactive)"}]}
{"smiles": "Cc1c(CC(=O)N2CCN(C(=O)C3COc4ccccc4O3)CC2)c(=O)oc2c(O)c(O)ccc12", "note": "(stereo unspecified)", "values": [{"measurement": "inhibition", "setting": "at 35 µM", "result": "61% (active)"}, {"measurement": "inhibition", "setting": "confirmation average, at 20 µM", "result": 103, "unit": "%"}]}
{"smiles": "Cc1cc(C)cc(OCC(=O)NNC(=O)CCN2C(=O)c3ccccc3C2=O)c1", "values": [{"measurement": "inhibition", "setting": "at 35 µM", "result": "2.3% (active)"}, {"measurement": "inhibition", "setting": "confirmation average, at 20 µM", "result": 87.4, "unit": "%"}]}
{"smiles": "O=C(/C=C/c1ccc2c(c1)OCO2)NCc1cn2cc(Cl)ccc2n1", "values": [{"measurement": "inhibition", "setting": "at 35 µM", "result": "-3.3% (active)"}, {"measurement": "inhibition", "setting": "confirmation average, at 20 µM", "result": 76.4, "unit": "%"}]}
{"smiles": "COc1cccc(C2Nc3cccc4cccc(c34)N2)c1", "values": [{"measurement": "inhibition", "setting": "at 35 µM", "result": "59.9% (active)"}, {"measurement": "inhibition", "setting": "confirmation average, at 20 µM", "result": 98.5, "unit": "%"}]}
{"smiles": "COc1ccccc1N(C)C(=O)c1cc(S(=O)(=O)N2CCc3ccccc32)cn1C", "values": [{"measurement": "inhibition", "setting": "at 35 µM", "result": "-9.4% (inactive)"}]}
{"smiles": "Cc1ccc2sc(N(CCN(C)C)C(=O)/C=C/c3cccs3)nc2c1C", "values": [{"measurement": "inhibition", "setting": "at 35 µM", "result": "-10.2% (inactive)"}]}
{"smiles": "COc1ccc(C(=O)OCC(=O)NCC2CCCCC2)cc1S(=O)(=O)N1CCCc2ccccc21", "values": [{"measurement": "inhibition", "setting": "at 35 µM", "result": "-7.1% (inactive)"}]}
{"smiles": "COc1ccccc1NC(=O)CCC(=O)OC(C)C(=O)c1ccccc1", "note": "(stereo unspecified)", "values": [{"measurement": "inhibition", "setting": "at 35 µM", "result": "1.3% (inactive)"}]}
{"smiles": "O=C(c1ccc(S(=O)(=O)N2CCOCC2)cc1)N1CCN(c2ccccc2)CC1", "values": [{"measurement": "inhibition", "setting": "at 35 µM", "result": "-4.2% (inactive)"}]}
{"smiles": "Cc1ccc(CN2CCN(c3ncccn3)CC2)c(C)c1", "values": [{"measurement": "inhibition", "setting": "at 35 µM", "result": "17.4% (inactive)"}]}
{"smiles": "COc1ccc(NC(=O)CN(C)C(=O)CNC(=O)C2CCCCC2)cc1", "values": [{"measurement": "inhibition", "setting": "at 35 µM", "result": "-4% (inactive)"}]}
{"smiles": "COc1ccc(S(=O)(=O)NCCCCOc2ccc(Cl)cc2)cc1", "values": [{"measurement": "inhibition", "setting": "at 35 µM", "result": "25.8% (inactive)"}]}
{"smiles": "Cc1ccc(S(=O)(=O)N2CCC(Oc3ccc(-n4cnnn4)cc3)CC2)cc1", "values": [{"measurement": "inhibition", "setting": "at 35 µM", "result": "1.6% (inactive)"}]}
{"smiles": "COc1cc(C(=O)OCC(=O)NC(C)CCc2ccccc2)cc(OC)c1OC", "note": "(stereo unspecified)", "values": [{"measurement": "inhibition", "setting": "at 35 µM", "result": "5.2% (inactive)"}]}
{"smiles": "O=S(=O)(c1ccc(Br)cc1)c1nc(-c2ccccc2)oc1N1CCOCC1", "values": [{"measurement": "inhibition", "setting": "at 35 µM", "result": "-5.9% (inactive)"}]}
{"smiles": "O=C(CSc1ncccn1)N1CCCC1", "values": [{"measurement": "inhibition", "setting": "at 35 µM", "result": "-5.6% (inactive)"}]}
{"smiles": "O=C(O)c1cc(S(=O)(=O)NC2CCCc3ccccc32)ccc1O", "note": "(stereo unspecified)", "values": [{"measurement": "inhibition", "setting": "at 35 µM", "result": "-2.4% (inactive)"}]}
{"smiles": "Cc1c(-c2ccccc2)nc(N)c(C#N)c1-c1cccs1", "values": [{"measurement": "inhibition", "setting": "at 35 µM", "result": "7.1% (inactive)"}]}
{"smiles": "O=C(NC(=S)Nc1ncccn1)c1ccccc1Br", "values": [{"measurement": "inhibition", "setting": "at 35 µM", "result": "-2% (inactive)"}]}
{"smiles": "O=C(N/N=C/c1cccc([N+](=O)[O-])c1)c1ccncc1", "values": [{"measurement": "inhibition", "setting": "at 35 µM", "result": "0.8% (inactive)"}]}
{"smiles": "CC(=O)Oc1ccc(-c2cccc(C(=O)N3CCCCC3)c2)cc1", "values": [{"measurement": "inhibition", "setting": "at 35 µM", "result": "5.5% (inactive)"}]}
{"smiles": "CC1CN(C(=O)c2ccccc2NS(=O)(=O)c2cccc([N+](=O)[O-])c2)CC(C)O1", "note": "(stereo unspecified)", "values": [{"measurement": "inhibition", "setting": "at 35 µM", "result": "-0.3% (active)"}, {"measurement": "inhibition", "setting": "confirmation average, at 20 µM", "result": 95.9, "unit": "%"}]}
{"smiles": "CCOc1cc(/C=C2\\SC(N3CCCC(C)C3)=NC2=O)ccc1O", "note": "(stereo unspecified)", "values": [{"measurement": "inhibition", "setting": "at 35 µM", "result": "1.3% (inactive)"}]}
{"smiles": "O=C(O)C1CCCCC1C(=O)N1CCN(S(=O)(=O)c2ccc(F)cc2)CC1", "note": "(stereo unspecified)", "values": [{"measurement": "inhibition", "setting": "at 35 µM", "result": "-6.9% (inactive)"}]}
{"smiles": "COc1cccc(CNS(=O)(=O)c2csc(C(N)=O)c2)c1", "values": [{"measurement": "inhibition", "setting": "at 35 µM", "result": "5.7% (inactive)"}]}
{"smiles": "CCOC(=O)/C=c1\\s/c(=C\\c2ccccc2OC)c(=O)n1CC(=O)N1CCOCC1", "values": [{"measurement": "inhibition", "setting": "at 35 µM", "result": "5.6% (inactive)"}]}
{"smiles": "CCc1ccc(NC(=O)CN2CCC(C(=O)c3ccc(OC)cc3)CC2)cc1", "values": [{"measurement": "inhibition", "setting": "at 35 µM", "result": "-2.2% (inactive)"}]}
{"smiles": "Cc1ccc(NC(=O)CSc2nn3c(=O)c(C)nnc3s2)cc1Cl", "values": [{"measurement": "inhibition", "setting": "at 35 µM", "result": "-27.5% (inactive)"}]}
{"smiles": "O=C(Nc1nnc(SCc2ccccc2)s1)c1ccco1", "values": [{"measurement": "inhibition", "setting": "at 35 µM", "result": "6% (inactive)"}]}
{"smiles": "Cc1ccc(NC(=O)CCN2C(=O)c3ccccc3C2=O)cc1C", "values": [{"measurement": "inhibition", "setting": "at 35 µM", "result": "-6.5% (inactive)"}]}
{"smiles": "Cc1ccc(OCC(=O)Nc2ccc(C(=O)O)cc2NC(=O)COc2ccc(C)c(C)c2)cc1C", "values": [{"measurement": "inhibition", "setting": "at 35 µM", "result": "4.8% (inactive)"}]}
{"smiles": "Cc1ccc(-n2c(C)cc(/C=N/Nc3ccc([N+](=O)[O-])cn3)c2C)c(C)c1", "values": [{"measurement": "inhibition", "setting": "at 35 µM", "result": "6.6% (inactive)"}]}
{"smiles": "COc1ccc(COC(=O)c2ccc(Cl)c(S(=O)(=O)N3CCOCC3)c2)cc1F", "values": [{"measurement": "inhibition", "setting": "at 35 µM", "result": "1.3% (inactive)"}]}
{"smiles": "c1ccc(C2=Nc3cccc4cccc(c34)N2)cc1", "values": [{"measurement": "inhibition", "setting": "at 35 µM", "result": "-0.5% (inactive)"}]}
{"smiles": "Cc1cccc(OCC(=O)NCCCNC(=O)c2ccccn2)c1", "values": [{"measurement": "inhibition", "setting": "at 35 µM", "result": "-28.2% (inactive)"}]}
{"smiles": "CSc1ncc(C(=O)NCCCc2ccccc2)c(C)n1", "values": [{"measurement": "inhibition", "setting": "at 35 µM", "result": "-7.3% (inactive)"}]}
{"smiles": "CCOC(=O)C1=C(C)NC(=S)NC1c1cccs1", "note": "(stereo unspecified)", "values": [{"measurement": "inhibition", "setting": "at 35 µM", "result": "-5% (inactive)"}]}
